# mHTT CaM bind – mutant huntingtin-calmodulin interaction inhibitors – biochemical, AlphaScreen, primary screen; hit rate 3.6% among 190,000; AID 1671202, 2021; inhibition, % at 15 µM; AlphaScreen His-mHTT/GST-CaM binding, luminescence; P42858;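 further: 0% = both proteins with DMSO and 100% = one protein alone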
# Pf apPOL block – Pf-apPOL inhibitors, biochemical, fluorescence | Recombinant Pf-apPOL, molecular beacon fluorescence, 1.5 h | inhibition, % at 10 µM | hit rate 0.25% among 210,000 | AID 1794808, 2022
# Starred values were filed as active, the others as inactive; · = no result given; ! = not active in a repeat. Most compounds without a hit are left out; they make up all but 3.5% or so of the library. No stated cut-off is given here; in the data, active means inhibition above about 50%; inactive means the rest.
SMILES,mHTT CaM bind,Pf apPOL block
CCOc1cccc(C2CC(c3cccc(OC)c3)=NC3(CCN(C)CC3)N2)c1O (stereo unspecified),35,4
Fc1ccc(Nc2nc(-c3ccc(Cl)cc3)cs2)cc1,71*,-2
O=C(c1cc2ccccc2o1)N1CCN(c2ccc(C(F)(F)F)cc2[N+](=O)[O-])CC1,47,17
COc1ccc(CNC(=O)c2cc3c(n2C)CCN(Cc2ccccc2)C3)cc1,38,-2
COc1ccc(C2/C=C\CN(C(=O)c3ccccc3)CC(=O)N2Cc2ccc(F)cc2)cc1 (stereo unspecified),31,-1
C=CCc1ccccc1OCC(O)CN1CCN(c2ccccc2OC)CC1 (stereo unspecified),43,-8
CCOC(=O)c1ccccc1NC(=O)N1CCC2(CC1)Nc1ccccc1-n1cccc12,60*,4
COc1ccc(NC(=O)C(C)c2ccc(CC(C)C)cc2)cc1 (stereo unspecified),·,4
O=C(Nc1cnc(N2CCCC2)nc1)c1ccccc1Cl,-2,0
O=C1C2C3C=CC(C4CC34)C2C(=O)N1c1ccccc1Cl (stereo unspecified),-3,-7
CCCOc1ccccc1C(=O)N1CCCCC1CCN1CCCC1 (stereo unspecified),-8,-11
O=C(c1ccccc1Cl)N1CCN(Cc2ccc3c(c2)OCO3)CC1,-4,0
CCOC(=O)N1CCN(C(=O)c2ccc3nc(-c4ccco4)c(-c4ccco4)nc3c2)CC1,-3,1
COc1cc(OC)c2c(-c3cccc(-c4cccc(C)c4)c3)cc(=O)oc2c1,-6,-8
CCCC(=O)NC(c1ccc(C)cc1)c1ccc2cccnc2c1O (stereo unspecified),100*,9
Cc1ccc(C(=O)N2CC(=O)Nc3ccc(F)cc3C2c2ccc(F)cc2)cc1C (stereo unspecified),11,-3
CS(=O)(=O)N(CC(=O)NC1CC1)c1ccc(Oc2ccccc2)cc1,5,-34
Cc1ccc(S(C)(=O)=NS(=O)(=O)c2sc3ccc(Cl)cc3c2C)cc1 (stereo unspecified),·,0
Cc1ccnc(Nc2ccc(N3CCN(C(=O)C4CCCC4)CC3)nn2)c1,55*,-5
COc1ccc(C(=O)N2CCc3c(c(C(=O)NCc4cccc(C)c4)nn3C)C2)cc1,10,0
COc1ccccc1N1CCN(C(=O)C2CCCc3c2[nH]c2ccccc32)CC1 (stereo unspecified),59*,6
O=C(c1cccc(F)c1)N1CCCC(c2ccnc(Nc3ccccc3)n2)C1 (stereo unspecified),18,0
CCn1c(N2CCC(C(=O)NCCC3=CCCCC3)CC2)cc(=O)n(C)c1=O,51*,5
Cc1cc(Cl)ccc1OC(C)C(=O)N1CCN(c2ccc([N+](=O)[O-])cc2)CC1 (stereo unspecified),3,55*
CCN1CCC2(CC1)N=C(c1cc(Cl)ccc1O)CC(c1ccc(OC)cc1)N2 (stereo unspecified),100*,-3
SMILES,mHTT CaM bind,Pf apPOL block
NC(=O)c1cccc(NS(=O)(=O)c2ccccc2[N+](=O)[O-])c1,2,0
O=C1C(=Cc2ccccc2F)Oc2c1ccc1c2CN(CC2CCCO2)CO1 (stereo unspecified),4,0
COCCCNC(=O)C1CCN(Cc2cc3ccccc3n2Cc2ccc(F)cc2)CC1,53*,3
O=C(Cn1c(-c2ccccc2Cl)nc2ccccc2c1=O)Nc1ccc(F)c(Cl)c1,100*,-4
O=C(CN1CCN(C2c3ccccc3-c3ccccc32)CC1)Nc1ccc(F)c(F)c1,74*,-4
O=[N+]([O-])c1ccc(C2NCCCN2Cc2ccccc2)cc1 (stereo unspecified),6,0
O=C(c1ccccc1)N1CCC(n2c(-c3ccoc3)nc3cccnc32)C1 (stereo unspecified),19,-2
COc1ccc(/C=C2\C(C)=C(C#N)c3nc(N)c(C#N)c(C)c32)cc1OC,29,-7
COc1ccc(NC(=O)C[C@H]2C(=O)N(c3ccc(Br)cc3)C[C@@H]2C)cc1,0,-2
CNC(=O)N1CCC2(CC1)Nc1cc(F)ccc1-n1cccc12,36,4
Cc1cccc(CN2Cc3cccc4c3[C@H](C=CC4)CC2=O)c1,100*,-4
CSc1ccccc1NC(=O)C(=O)NCC1CCN(S(C)(=O)=O)CC1,-4,-4
Cc1nccn1-c1cc(NCCNC(=O)Nc2ccc(F)c(Cl)c2)ncn1,-16,-4
COc1ccc(OC)c(NC(=O)c2c(NC(=O)CCC(=O)O)sc3c2CCCCC3)c1,54*,-8
Cc1ccc(S(=O)(=O)Cc2nc(-c3ccccc3C)no2)cc1,-9,3
C=CCSc1nnc(-c2ccccc2N)c(=O)[nH]1,99*!,-6
CC(C)CC(=O)Nc1ccc(N2CCN(C(=O)c3ccccc3F)CC2)nc1,10,-1
CN(CCO)S(=O)(=O)c1ccc([N+](=O)[O-])cc1,-3,-9
CCCNC(=O)CC1Sc2ncccc2N(CCC)C1=O (stereo unspecified),-2,-5
Oc1ccc2c(c1)c(-c1ccccc1)nn2-c1ccccc1,55*,-3
Nc1ccc(S(=O)(=O)c2ccc(N)c(N)c2)cc1N,9,48
Cc1nc2ncccn2c1-c1csc(Nc2ccccc2)n1,97*,-1
Cc1ccc(C2CC(c3c(F)cccc3Cl)n3nc(N)nc3N2)cc1 (stereo unspecified),19,-4
CCCc1cc(C2CCCN2C(=O)c2ccccc2F)no1 (stereo unspecified),-2,2
CC(=NNc1c([N+](=O)[O-])cc(C(F)(F)F)cc1[N+](=O)[O-])c1cccnc1,·,-13
SMILES,mHTT CaM bind,Pf apPOL block
CC1CCN(C(=O)c2cc3n(n2)C(C(F)(F)F)CC(c2ccccc2)N3)C2CCCCC12 (stereo unspecified),58*,-11
COc1ccc(NC(=O)N2CCC3(CC2)Nc2ccccc2-n2cccc23)c(OC)c1,64*,6
Cc1cccc(OCC(=O)Nc2ccc(N3CCCC3)cc2)c1C,16,0
O=C(c1ccc(C#CC2(O)CCCCC2)cc1)N1CCN(c2ccc([N+](=O)[O-])cc2)CC1,56*,-1
O=C(c1ccc(F)cc1)N1CCC(CCOc2ccccc2F)CC1,4,-3
COCCNC(=O)c1cncc(-c2cccc(Cl)c2)c1,-8,0
CC(C)C1C(=O)N(Cc2cn(CCC3OCCO3)nn2)CCS(=O)(=O)N1Cc1ccc(-c2ccc(Cl)c(Cl)c2)cc1 (stereo unspecified),98*,-11
CC(C)n1cc2cc(C(=O)N(C)Cc3ccccc3)sc2c1,86*,1
C[C@@]12CCC=C[C@H]1[C@H](c1ccc3ccccc3c1/C=C/c1ccccc1)N(Cc1ccccc1)C2=O,38,-7
NC(=O)c1c(NC(=O)c2ccco2)sc2c1CCC2,2,0
Cc1cc(C)c(S(=O)(=O)Nc2ccc(F)cc2)c(C)c1,-6,-1
CCc1c(C)[nH]n(-c2nn[nH]n2)c1=O,100*,·
COc1cccc(C2CC(c3ccc(C)c(C)c3)Nc3ncnn32)c1OC (stereo unspecified),53*,-2
CCN1c2cc(C)ccc2-n2cccc2C12CCN(C(=O)Nc1ccc(F)cc1F)CC2,52*,-6
